Here are results for 27 compounds from PubChem BioAssay.

Values without a mark were called inactive.

One test can be described thus: CREB reporter modulators without forskolin, primary screen, cell-based, PC12, CRE-LacZ reporter, unstimulated (AID 1145). The settings on record: no forskolin, luminescence, 4.5 h, higher = more signal, called active from +8 up or from −8 down.
`CC(=O)NCCCC[C@@H]1NC(=O)[C@@H]2C[C@H](C(=O)NCCCCCC[N+](C)(C)C)[C@H](c3cccc(OCCO)c3)N2C1=O`: the z-score is -0.947.

With `CCCCN1CC=CC23O[C@@H]4C=CCCOC(=O)C4[C@H]2C(=O)N(CCCO)[C@@H]3C1=O` (some centres not stated), the z-score was -0.484.

In the case of `C=CCC(OC(C)=O)[C@@H]1[C@@H](N(Cc2cc3ccccc3o2)C(=O)c2cccc3ccccc23)c2cc(OCCCO)ccc2N1C(=O)Cc1ccc(OC)cc1` (some centres not stated), the z-score is 0.279.

As for `C=CCN1C(=O)[C@]2(COC(c3ccc(OCCCO)cc3)=N2)Cc2ccccc21`, the z-score is 1.8.

With `C=C[C@H](C)[C@H](OC(=O)Nc1ccc(OC)cc1)c1ccc(O)c2ccccc12`, the z-score is 0.236.

Regarding `COc1ccccc1CN1C(=O)c2ccccc2[C@](Cc2ccccc2I)(C(=O)NC2CC2)[C@@H]1c1ccc(CO)cc1`, the z-score was 0.324.

Take `C=CC[C@@]1(C(N)=O)N=C(c2ccc(OCCCO)cc2)O[C@@H]1c1ccccc1N=[N+]=[N-]`: the z-score is 0.614.

In the case of `CCN(CC)c1ccc(N2CC=CC34O[C@@H]5C=CCOC(=O)[C@@H]5[C@H]3C(=O)N(CCCCCO)[C@@H]4C2=O)cc1` (some centres not stated), the z-score is 1.57.

Take `COCCOC(=O)N1C(=O)[C@@]2(c3cc(C#CCC(C(=O)OC)C(=O)OC)ccc31)[C@H](c1ccc(OCCO)cc1)N1[C@H](c3ccccc3)[C@H](c3ccccc3)OC(=O)[C@H]1[C@@H]2C(=O)NC[C@H](O)c1ccccc1`: the z-score was -1.56.

A short description of a further test: CREB reporter modulators under forskolin, primary screen, cell-based, PC12, CRE-LacZ reporter, forskolin-stimulated (AID 1146).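 Note: PC12 cells with 6xCRE LacZ reporter stimulated by forskolin 10 µM; beta-galactosidase reporter signal reflecting CREB driven transcription.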 The following applies: luminescence, 4.5 h, higher = more signal, called active from +8 up or from −8 down.
With `C=CC[C@]1(C(=O)O)N=C(c2ccc(OCCCO)cc2)O[C@H]1c1ccccc1CN=[N+]=[N-]`, the z-score is -0.0119.

As for `C[N+](C)(C)CCCCNC(=O)[C@H]1C[C@H]2C(=O)N3CCC[C@H]3C(=O)N2[C@H]1c1ccc(O)cc1`, the z-score is -0.512.

For the compound `[N-]=[N+]=NCc1ccccc1[C@@H]1OC(c2ccc(OCCCO)cc2)=N[C@]1(Cc1ccccc1)C(=O)O`, the z-score was -0.707.

Consider `CN(C)CCCN1C(=O)[C@@]2(c3ccc([N+](=O)[O-])cc3)CC(=O)N(C3CCCCC3)[C@@H]2c2ccc(CO)cc21`, for which the z-score is -0.477.

Take `CCOC1=C2C(c3ccc(C)cc3)N(S(=O)(=O)c3ccc(C)cc3)CC2n2c(=O)n(-c3ccccc3)c(=O)n2C1` (configuration not stated): the z-score was 0.0749.

Take `O=C1c2ccccc2[C@](Cc2ccccc2I)(C(=O)O)[C@H](c2ccc(CO)cc2)N1Cc1ccccc1C(F)(F)F`: the z-score is 0.748.

With `CCCCCCCCCCC(O)C1C=CC2C(=O)N(c3ccccc3)C(=O)C2N1Nc1ccc([N+](=O)[O-])cc1` (configuration not stated), the z-score was 0.925.

Consider `CCOC(=O)C1=CC[C@@H](c2cccc(Cl)c2)N(S(=O)(=O)c2ccc(C)cc2)[C@H]1c1ccc(C#N)cc1`, for which the z-score is 0.119.

Consider `CCCCCCC#C[Si](O[C@H](c1ccccc1)c1cn([C@H](C)c2ccccc2)nn1)(C(C)C)C(C)C`, for which the z-score was 0.15.

Turning to `O=C(NCC(F)(F)F)[C@@H]1c2ccccc2C(=O)N(Cc2ccccc2)[C@H]1c1ccc(CO)cc1`, the z-score is -0.461.

As for `O=C1OCC=C[C@H]2OC34C=CCN(c5ccc(Cl)cc5)C(=O)[C@H]3N(CCCO)C(=O)[C@@H]4[C@@H]12` (some centres not stated), the z-score was 0.245.

For the compound `CCOC(=O)N1C(c2ccc(OCCCO)cc2)=NC(C(=O)OC)N1C(=O)OCC` (configuration not stated), the z-score was 0.666.

As to `Cc1ccc(S[C@]2(C(=O)NCC(F)(F)F)CC(=O)N(C3Cc4ccccc4C3)[C@@H]2c2ccc(CO)cc2I)cc1`, the z-score was 0.0489.

In the case of `[N-]=[N+]=Nc1ccccc1C[C@]1(C(=O)N2CCCCC2)N=C(c2ccc(OCCCO)cc2)O[C@H]1c1ccccc1N=[N+]=[N-]`, the z-score was -1.69.

On to `C=CCNC(=O)[C@H]1[C@@H]2C(=O)O[C@@H](c3ccccc3)[C@@H](c3ccccc3)N2[C@@H](c2ccc(O)cc2)[C@]12C(=O)Nc1ccc(C#Cc3ccc(OC)cc3)cc12`, for which the z-score is 0.468.

As to `[N-]=[N+]=NCc1ccccc1C[C@]1(C(=O)NCc2ccccc2)COC(c2ccc(OCCCO)cc2)=N1`, the z-score is 0.232.

Consider `O=C1OCC=C[C@H]2OC34C=CCN(CCN5CCOCC5)C(=O)[C@H]3N(CCCCCCO)C(=O)[C@@H]4[C@@H]12` (some centres not stated), for which the z-score was -0.201.

For the compound `[N-]=[N+]=Nc1ccccc1[C@H]1OC(c2ccc(OCCCO)cc2)=N[C@@]1(CCS(=O)(=O)c1ccccc1)C(=O)N1CCOCC1`, the z-score is 0.28.
